The values that follow come from PubChem BioAssay.

Assay [1] is described as follows: compound effects on lung adenocarcinoma cell viability – A549, calcein-AM fluorescence, 48 h, basal, profiling panel (AID 1162). Further: test concentration not given here. Conditions: higher = more signal.
Assay [2] is described as follows: compound effects on differentiated 3T3-L1 adipocyte viability – cell-based, 3T3-L1 adipocytes, calcein-AM fluorescence, 48 h, basal, profiling panel (AID 1163). Further: test concentration not given here. Conditions: 3T3-L1 adipocytes viability, higher = more signal.
A short description of assay [3]: compound effects on hepatocellular carcinoma cell viability – HepG2, calcein-AM fluorescence, 48 h, basal, profiling panel (AID 1164). Further: test concentration not given here. To be noted: higher = more signal.
Assay [4] in a line: compound effects on multiple myeloma cell viability – MM1S, calcein-AM fluorescence, 48 h, basal, profiling panel (AID 1165).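 Further: viability of MM1S multiple myeloma cells under basal unstimulated conditions; test concentration not given here.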 To be noted: higher = more signal.
The nature of assay [5]: calcein-AM signal in unstimulated myeloma cells – cell-based, calcein-AM fluorescence, 48 h, PK04 Diversity Set, profiling panel (AID 1166).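 Further: cells grown under basal conditions without added stimulus; test concentration not given here.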 To be noted: RPMI8226 myeloma viability, higher = more signal.
Assay [6] can be described thus: JC-1 mitochondrial signal, unstimulated HepG2 cells – cell-based, JC-1 fluorescence, 24 h, 100 nL compound, profiling panel (AID 1167). Further: test concentration not given here. To be noted: HepG2 mitochondrial potential, higher = more signal.
Assay [7] is described as follows: JC-1 mitochondrial signal, unstimulated adipocytes – cell-based, JC-1 fluorescence, 3T3-L1 adipocytes, 24 h, 100 nL compound, profiling panel (AID 1168). Further: test concentration not given here. To be noted: JC-1 mitochondrial fluorescence, higher = more signal, called active from +8 up or from −8 down.
Assay [8] can be described thus: JC-1 mitochondrial signal, unstimulated myeloma cells – cell-based, JC-1 fluorescence, RPMI8226, 24 h, 100 nL compound, profiling panel (AID 1169). Further: test concentration not given here. Conditions: JC-1 mitochondrial potential fluorescence, higher = more signal.
Assay [9] can be described thus: JC-1 mitochondrial signal, unstimulated MM1S myeloma – cell-based, JC-1 fluorescence, 24 h, 100 nL compound, profiling panel (AID 1170). Further: test concentration not given here. Conditions: MM1S mitochondrial potential, higher = more signal.
Assay [10] can be described thus: resazurin metabolic signal in A549 cells – cell-based, resazurin fluorescence, 24 h, PK04 Diversity Set, profiling panel (AID 1171). Further: test concentration not given here. Conditions: A549 viability, higher = more signal, called active from +8 up or from −8 down. (In general: Alamar Blue is a resazurin reagent that responds to reducing activity.)
Assay [11] can be described thus: resazurin metabolic signal in HepG2 cells – cell-based, resazurin fluorescence, 24 h, PK04 Diversity Set, profiling panel (AID 1172). Further: test concentration not given here. Conditions: HepG2 viability, higher = more signal.
A short description of assay [12]: budding yeast growth changes without added modifier – OD600, strain BY4716, 24 h, basal condition, primary screen (AID 1173). To be noted: S. cerevisiae BY4716 growth, OD600, 24 h; higher = more signal, called active from +8 up or from −8 down.
Assay [13] can be described thus: viability profiling in MM1S myeloma cells – cell-based, resazurin fluorescence, basal, 24 h, PK04 Diversity Set, profiling panel (AID 1174). Further: test concentration not given here. To be noted: higher = more signal, called active from +8 up or from −8 down.
In assay [14] the target is Dihydroorotate dehydrogenase (quinone), mitochondrial (Plasmodium falciparum (isolate 3D7)) (UniProt Q08210). Kind of assay: inhibition of P. falciparum DHODH – biochemical, C-terminal His tag, absorbance 600 nm, primary screen (AID 1175).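 Further: recombinant parasite enzyme with a five histidine tag at its C terminus; test concentration not given here.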 Conditions: PfDHODH enzyme, DCIP absorbance 600 nm; higher = more signal, called active from +8 up or from −8 down.
Sequence of Dihydroorotate dehydrogenase (quinone), mitochondrial (Plasmodium falciparum (isolate 3D7)) (Q08210 whole entry, looked up): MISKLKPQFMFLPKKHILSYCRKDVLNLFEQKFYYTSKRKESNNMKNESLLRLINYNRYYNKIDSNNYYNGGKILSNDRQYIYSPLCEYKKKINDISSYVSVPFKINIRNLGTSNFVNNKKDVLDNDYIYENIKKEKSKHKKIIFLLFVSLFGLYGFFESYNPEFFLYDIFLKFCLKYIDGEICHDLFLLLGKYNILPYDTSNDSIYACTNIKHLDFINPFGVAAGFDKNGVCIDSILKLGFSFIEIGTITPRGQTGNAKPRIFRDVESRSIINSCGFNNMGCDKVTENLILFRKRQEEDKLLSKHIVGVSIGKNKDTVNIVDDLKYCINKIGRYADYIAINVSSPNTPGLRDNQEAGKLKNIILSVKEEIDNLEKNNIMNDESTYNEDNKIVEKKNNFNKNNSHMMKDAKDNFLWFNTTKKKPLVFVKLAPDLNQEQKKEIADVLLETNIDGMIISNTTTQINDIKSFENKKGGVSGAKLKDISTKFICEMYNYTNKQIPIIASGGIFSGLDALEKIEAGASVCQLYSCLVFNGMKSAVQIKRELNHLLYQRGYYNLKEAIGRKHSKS
Assay [15] can be described thus: inhibition of PAO1 biofilm formation – strain PAO1, LB-PBS medium, absorbance 600 nm, primary screen (AID 1176). Further: test concentration not given here. To be noted: P. aeruginosa PAO1 growth/biofilm, A600, 12 h; higher = more signal.
The nature of assay [16]: growth modulation of vineyard yeast isolate – strain RM11-1a, OD600, basal, 24 h, primary screen (AID 1177).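 Further: cultures grown under basal conditions with no added stressor; test concentration not given here.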 To be noted: S. cerevisiae RM11-1a growth, OD600, 24 h; higher = more signal, called active from +8 up or from −8 down.
Assay [17] is described as follows: growth of efflux-deficient E. coli DRC39 – strain DRC39, OD650, 24 h, E. coli filamentation inducers, primary screen (AID 1178).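 Further: growth measured as culture turbidity by optical density at 650 nm; test concentration not given here.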 To be noted: E. coli DRC39 acrAB, higher = more signal, called active from +8 up or from −8 down.
A short description of assay [18]: growth of efflux-deficient E. coli DRC39 – strain DRC39, OD650, 48 h, E. coli filamentation inducers, primary screen (AID 1179).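 Further: screen aims at cell division blockers that make cells filament.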 To be noted: E. coli DRC39 delta-acrAB growth, higher = more signal, called active from +8 up or from −8 down.
A short description of assay [19]: viability profiling in RPMI8226 myeloma cells – cell-based, resazurin fluorescence, basal, 24 h, PK04 Diversity Set, profiling panel (AID 1180).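 Further: RPMI8826 multiple myeloma cell line at 5000 cells per well; test concentration not given here.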 Conditions: higher = more signal.
In assay [20] the target is E3 ubiquitin-protein ligase XIAP (Homo sapiens) (UniProt P98170). In words: small molecules binding XIAP protein – biophysical, small-molecule microarray, fluorescence 635 nm, primary screen (AID 1181).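 Further: score merges 667 nm emission and signal to noise over triplicate slides.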 To be noted: higher = more signal.
Sequence of E3 ubiquitin-protein ligase XIAP (Homo sapiens) (P98170 whole entry, looked up): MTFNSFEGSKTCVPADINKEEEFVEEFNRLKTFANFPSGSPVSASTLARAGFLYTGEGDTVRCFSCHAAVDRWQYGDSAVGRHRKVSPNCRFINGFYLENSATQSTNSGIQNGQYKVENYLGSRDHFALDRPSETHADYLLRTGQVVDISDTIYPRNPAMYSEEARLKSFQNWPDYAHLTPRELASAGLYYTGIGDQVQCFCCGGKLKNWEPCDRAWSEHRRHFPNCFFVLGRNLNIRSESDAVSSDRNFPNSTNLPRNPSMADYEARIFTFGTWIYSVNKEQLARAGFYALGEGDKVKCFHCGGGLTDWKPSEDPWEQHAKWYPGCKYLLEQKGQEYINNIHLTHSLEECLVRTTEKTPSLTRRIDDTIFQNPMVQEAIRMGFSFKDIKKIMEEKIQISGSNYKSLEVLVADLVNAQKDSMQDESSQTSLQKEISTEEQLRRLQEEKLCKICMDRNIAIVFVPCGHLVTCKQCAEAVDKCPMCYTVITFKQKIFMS

Calls of active or inactive are those of the source. Unless noted, how the calls were made is not given here.

Regarding `O=C/C=C/c1ccc(-c2ccccc2)cc1`, the z-score was 0.252 in assay [1]; 0.919 in [2]; -1.45 in [3]; -3.23 in [4]; -4.15 in assay [5]; -0.253 in assay [6]. The z-score in assay [7] is 0.965 (inactive); in [8] it was -0.853; in assay [9], -3.05; in assay [10], -0.539 (inactive); in assay [11], -0.0736; in assay [12], -18.6 (active). Further, the z-score in assay [13] was -1.08 (inactive); in assay [15] it was -0.944 (inactive); in assay [16] it was -21.6 (active); in assay [17], 1.29 (inactive); in assay [18], 0.917 (inactive); in [19] it was -5.15. Besides, the composite z-score in assay [14] was -2.53 (inactive); in assay [20] it was 0.0097.
Consider `CC(C)c1ccc(NN2C(C(O)C(C)c3ccccc3)C=CC3C(=O)N(c4ccccc4)C(=O)C32)cc1` (stereo not given), for which the z-score in [1] was -0.625; in assay [2], -0.856; in assay [3], -1.03; in [4] it was -1.1; in [5], -1.34; in assay [6], -2.13. Further, the z-score in [7] was -1.75 (inactive); in assay [8], -0.628; in assay [9], -0.102; in assay [10] it was -0.868 (inactive); in assay [11], -1.72; in [12] it was 0.0145 (inactive). In addition, the z-score in assay [13] is -1.23 (inactive); in assay [15], 1.22 (inactive); in assay [16], 0.208 (inactive); in assay [17], -0.828 (inactive); in [18], -0.764 (inactive); in assay [19], -1.2. The composite z-score in assay [14] is -0.259 (inactive); in assay [20], 0.155.
For `COc1ccc(CCNC(=O)[C@@H]2c3ccccc3C(=O)N(Cc3cc(F)cc(C(F)(F)F)c3)[C@H]2c2ccc(CO)cc2)cc1`, the z-score is 2.41 in assay [1]; 1.33 in assay [2]; 0.492 in [3]; -0.696 in [4]; 0.36 in assay [5]; 1.98 in assay [6]. Moreover, the z-score in assay [7] is 0.17 (inactive); in [8], -0.455; in assay [9], 0.558; in [10], 1.3 (inactive); in assay [11], -0.162; in assay [12], -0.314 (inactive). Besides, the z-score is 0.821 (inactive) in assay [13]; -0.121 (inactive) in [15]; -0.209 (inactive) in [16]; 0.746 (inactive) in assay [17]; 0.387 (inactive) in assay [18]; 1.16 in [19]. Moreover, the composite z-score in assay [14] was -0.179 (inactive); in assay [20], -0.0835.
Take `C=CC[C@]1(C(=O)NCC(O)CO)N=C(c2ccc(OCCCO)cc2)O[C@H]1c1ccccc1CN=[N+]=[N-]` (stereo not given in full): the z-score in assay [1] was 0.444; in assay [2], -0.0459; in assay [3] it was 1.31; in assay [4], -0.22; in [5], -0.365; in assay [6] it was 1.28. Further, the z-score in assay [7] was -0.451 (inactive); in assay [8], -0.427; in assay [9], -0.825; in assay [10], -0.389 (inactive); in [11] it was -0.766; in assay [12], -0.432 (inactive). Besides, the z-score in assay [13] was -1.51 (inactive); in [15] it was 1.27 (inactive); in [16] it was 0.244 (inactive); in assay [17] it was -0.363 (inactive); in [18], 0.196 (inactive); in assay [19], -0.566. The values for the composite z-score in assay [14] and in assay [20] were -0.0887 (inactive) and -0.0136, respectively.
Regarding `C=C(/C=C\CNS(=O)(=O)c1ccc(C)cc1)[C@H](O)[C@H]1CCCN1S(=O)(=O)c1ccccc1[N+](=O)[O-]`, the z-score in assay [1] was -0.635; in assay [2], 0.186; in assay [3] it was -1.3; in assay [4], -3.14; in [5], -1.51; in [6], -3.05. The z-score in assay [7] is -0.955 (inactive); in [8], -0.938; in assay [9], -0.671; in [10], 0.0403 (inactive); in [11] it was -0.527; in [12], 0.487 (inactive). The z-score was -0.943 (inactive) in assay [13]; 1.21 (inactive) in assay [15]; 2.53 (inactive) in assay [16]; 1.12 (inactive) in [17]; -0.23 (inactive) in [18]; -0.851 in assay [19]. Moreover, the composite z-score in assay [14] was 1.57 (inactive); in [20] it was -0.0448.
In the case of `C=C(C(=O)CC[C@H](OC(=O)c1ccccc1-c1ccccc1C(=O)O)c1ccc(OCCO)cc1)C(C)C`, the z-score in assay [1] was -0.535; in assay [2], 0.484; in [3], -0.659; in [4], -1.43; in assay [5], -1.48; in [6], 0.17. For the same compound, the z-score was 0.447 (inactive) in assay [7]; 0.0683 in assay [8]; -0.0663 in assay [9]; 0.393 (inactive) in [10]; 0.0716 in assay [11]; -1.02 (inactive) in [12]. In addition, the z-score in assay [13] was -0.22 (inactive); in assay [15], 0.509 (inactive); in assay [16], -0.711 (inactive); in assay [17], -0.0716 (inactive); in [18], -0.698 (inactive); in assay [19], 0. Moreover, the composite z-score is -0.311 (inactive) in [14] and 0.125 in assay [20].
In the case of `COc1cc(Cc2cc3c(c(CCc4ccccc4)n2)[Si](C(C)C)(C(C)C)O[C@H]3c2ccccc2)cc(OC)c1OC`, the z-score in [1] was -4.59; in assay [2] it was -0.515; in assay [3], -3.15; in [4], -3.14; in [5] it was -3.71; in [6] it was -3.44. Further, the z-score is 0.0754 (inactive) in assay [7]; -0.548 in assay [8]; -0.663 in assay [9]; -1.24 (inactive) in [10]; -0.877 in assay [11]; -17.2 (active) in [12]. Also, the z-score in assay [13] was -0.489 (inactive); in [15], 0.113 (inactive); in [16], -0.234 (inactive); in [17] it was -0.264 (inactive); in assay [18], -0.65 (inactive); in assay [19], -0.163. For the same compound, the figures for the composite z-score in [14] and in [20] were -0.435 (inactive) and 0.355, respectively.
On to `COCCOC(=O)N1C(=O)[C@@]2(c3cc(C#CCCO)ccc31)[C@H](C(=O)N1CCN(c3ncccn3)CC1)[C@H]1C(=O)O[C@H](c3ccccc3)[C@H](c3ccccc3)N1[C@@H]2c1ccc(OCCO)cc1`, for which the z-score in assay [1] is 0.451; in assay [2], 0.474; in [3], -0.442; in [4], -1.07; in [5], 0.863; in [6] it was -1.02. Also, the z-score is 0.0633 (inactive) in assay [7]; -0.185 in assay [8]; -1.02 in assay [9]; 0.427 (inactive) in assay [10]; 0.739 in assay [11]; 2.7 (inactive) in [12]. For the same compound, the z-score in assay [13] is -0.632 (inactive); in assay [15] it was 1.17 (inactive); in [16], 2.75 (inactive); in assay [17], -0.77 (inactive); in assay [18] it was -0.548 (inactive); in assay [19], 0.555. The composite z-score in assay [14] was -0.486 (inactive); in assay [20], 0.0432.
`CN(C)CCCC[C@@H]1NC(=O)[C@H]2C[C@@H](C(=O)NCCCCCCNC(=O)CS)[C@@H](c3cccc(OCCO)c3)N2C1=O`: the z-score in assay [1] is -0.234; in assay [2] it was -0.288; in assay [3], -0.384; in assay [4] it was -0.315; in assay [5], -0.357; in assay [6], -1.27. The z-score is -0.0363 (inactive) in assay [7]; 0.503 in assay [8]; -0.177 in [9]; 0.0246 (inactive) in assay [10]; -0.27 in assay [11]; -0.587 (inactive) in assay [12]. Besides, the z-score was -0.956 (inactive) in assay [13]; 0.463 (inactive) in assay [15]; -0.511 (inactive) in assay [16]; 0.329 (inactive) in [17]; 0.0044 (inactive) in assay [18]; -0.713 in assay [19]. Moreover, the composite z-score in assay [14] was -0.237 (inactive); in assay [20], -0.177.
